Measurements published in PubChem BioAssay AID1159580 (chemical genetic matrix, 2015).
“And” between values parts separate entries of the source, which are not always exact repeats. Equal values may be shown once. Out of some 5,500 compounds screened, about 2,000 (36%) were called active. Not shown: some 18% with an inconclusive outcome. No stated cut-off is given here; in the data, active means normalized growth mostly below about 0.91 (no sharp cut-off); inconclusive means no clear call, values can overlap the other calls; inactive means mostly above about 0.92. Some of the results follow.

Test: chemical genetic growth profiling, strain panel (AID 1159580);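 further: tested at 20 µM; growth read once vehicle control cultures reached saturation at 30 °C; 1 = growth at the plate median or of vehicle wells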
Conditions: S. cerevisiae deletion strains, growth OD

Measured: normalized growth

O=C(O[C@@H]1Cc2c(O)cc(O)cc2O[C@@H]1c1cc(O)c(=O)c2c(O)c(O)cc([C@H]3Oc4cc(O)cc(O)c4C[C@H]3O)c2c1)c1cc(O)c(O)c(O)c1
inactive: locus YBR021W, strain FUR4, stronger effect = lower value 0.918 | locus YBR171W, strain sec66, stronger effect = lower value 0.938 | locus YDL005C, strain med2, stronger effect = lower value 0.949 | locus YDL185W, strain tfp1, stronger effect = lower value 0.992 | locus YDR001C, strain nth1, stronger effect = lower value 0.984 | locus YDR388W, stronger effect = lower value 0.93 | locus YDR392W, strain spt3, stronger effect = lower value 0.84 | locus YEL061C, strain CIN8 (second series), stronger effect = lower value 0.936 | locus YER110C, stronger effect = lower value 1.03 | locus YGL078C, strain dbp3, stronger effect = lower value 1.02 | locus YGL227W, strain vid30, stronger effect = lower value 0.991 | locus YHR030C, strain SLT2, stronger effect = lower value 1.01 | locus YHR079C, strain IRE1 (second series), stronger effect = lower value 0.946 | locus YHR079C, strain IRE1, stronger effect = lower value 1.03 | locus YHR094C, strain hxt1, stronger effect = lower value 1.02 | locus YIL125W, strain kgd1, stronger effect = lower value 1.04 | locus YIR030C, strain dcg1, stronger effect = lower value 0.973 | locus YJL115W, strain asf1, stronger effect = lower value 0.947 | locus YJL168C, strain set2, stronger effect = lower value 0.997
0.185 (active) and 0.996 (inactive): locus YJL095W, strain BCK1, stronger effect = lower value
active: locus YAL021C, strain ccr4, stronger effect = lower value 0.0928 | locus YAL026C, strain drs2, stronger effect = lower value 0.46 | locus YAL030W, strain snc1, stronger effect = lower value 0.715 | locus YBL061C, strain skt5, stronger effect = lower value 0.531 | locus YBR009C, strain hhf1, stronger effect = lower value 0.556 | locus YBR023C, strain chs3, stronger effect = lower value 0.457 | locus YBR229C, strain ROT2, stronger effect = lower value 0.67 | locus YBR231C, strain swc5, stronger effect = lower value 0.427 | locus YBR279W, strain paf1, stronger effect = lower value 0.549 | locus YCL011C, strain gbp2, stronger effect = lower value 0.62 | locus YCL016C, strain dcc1, stronger effect = lower value 0.765 | locus YCL029C, strain bik1, stronger effect = lower value 0.801 | locus YCL061C, strain MRC1, stronger effect = lower value 0.765 | locus YCL069W, strain vba3, stronger effect = lower value 0.797 | locus YCR088W, strain abp1, stronger effect = lower value 0.911 | locus YDL035C, strain GPR1, stronger effect = lower value 0.224 | locus YDL040C, strain nat1, stronger effect = lower value 0.767 | locus YDL074C, strain BRE1, stronger effect = lower value 0.42 | locus YDL101C, strain DUN1, stronger effect = lower value 0.233 | locus YDL134C, strain PPH21, stronger effect = lower value 0.184 | locus YDL192W, strain arf1, stronger effect = lower value 0.828 | locus YDR069C, strain doa4, stronger effect = lower value 0.116 | locus YDR101C, strain arx1, stronger effect = lower value 0.896 | locus YDR137W, strain rgp1, stronger effect = lower value 0.497 | locus YDR150W, strain NUM1, stronger effect = lower value 0.829 | locus YDR159W, strain sac3, stronger effect = lower value 0.838 | locus YDR162C, strain NBP2, stronger effect = lower value 0.144 | locus YDR195W, strain ref2 0.814 | locus YDR297W, strain sur2, stronger effect = lower value 0.599 | locus YDR318W, strain mcm21, stronger effect = lower value 0.877 | locus YDR334W, strain swr1, stronger effect = lower value 0.571 | locus YDR335W, strain msn5, stronger effect = lower value 0.638 | locus YDR502C, strain sam2, stronger effect = lower value 0.69 | locus YEL003W, strain gim4, stronger effect = lower value 0.659 | locus YEL037C, strain rad23, stronger effect = lower value 0.709 | locus YER015W, strain faa2, stronger effect = lower value 0.292 | locus YER016W, strain bim1, stronger effect = lower value 0.859 | locus YER111C, strain swi4, stronger effect = lower value 0.694 | locus YER155C, strain BEM2 (second series), stronger effect = lower value 0.849 | locus YER155C, strain BEM2, stronger effect = lower value 0.887 | locus YER167W, strain BCK2, stronger effect = lower value 0.78 | locus YFR010W, strain ubp6, stronger effect = lower value 0.63 | locus YGL086W, strain mad1, stronger effect = lower value 0.669 | locus YGL167C, strain pmr1, stronger effect = lower value 0.422 | locus YGL173C, strain kem1, stronger effect = lower value 0.277 | locus YGL240W, strain doc1, stronger effect = lower value 0.81 | locus YGL248W, strain PDE1, stronger effect = lower value 0.474 | locus YGL253W, strain hxk2, stronger effect = lower value 0.588 | locus YGR135W, strain pre9, stronger effect = lower value 0.789 | locus YGR252W, strain gcn5, stronger effect = lower value 0.75 | locus YHR013C, strain ard1, stronger effect = lower value 0.329 | locus YHR027C, strain rpn1, stronger effect = lower value 0.191 | locus YHR129C, strain ARP1, stronger effect = lower value 0.565 | locus YHR142W, strain chs7, stronger effect = lower value 0.532 | locus YHR200W, strain rpn10, stronger effect = lower value 0.845 | locus YIL066C, strain RNR3, stronger effect = lower value 0.153 | locus YIL073C, strain SPO22, stronger effect = lower value 0.198 | locus YJL092W, strain hpr5, stronger effect = lower value 0.882 | locus YJL095W, strain BCK1 (second series), stronger effect = lower value 0.489 | locus YJL129C, strain trk1, stronger effect = lower value 0.829 | locus YJL134W, strain LCB3, stronger effect = lower value 0.825 | locus YJL154C, strain vps35, stronger effect = lower value 0.886 | locus YJL164C, strain tpk1, stronger effect = lower value 0.489 | locus YJL166W, strain qcr8, stronger effect = lower value 0.485 | locus YJL187C, strain SWE1 (second series), stronger effect = lower value 0.13 | locus YJL187C, strain SWE1, stronger effect = lower value 0.604 | locus YJR043C, strain POL32, stronger effect = lower value 0.244
